Assay results as given in PubChem BioAssay (EPA / NIEHS).
Values joined by “and” are separate entries in the source; they are usually repeats but may differ in a detail not shown here. Identical values can stand only once. Records with an inconclusive call do not appear. A structure can be active in one record and inactive in another. Active and inactive are the calls of the source. Rule for the calls, unless noted: active = hit-call score of the fitted dose curve at least 0.9, where 1 is the maximum; inactive = score below 0.9.

Tests used:
[1] = CCTE_Mundy_HCI_hNP1_Pro_ResponderAvgInten: CCTE's Proliferation Assay in human neuroprogenitor cells, Mundy Lab (AID 2284224; active = hit-call score of the fitted dose curve at least 0.9, where 1 is the maximum;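 note: human neural progenitor cells hNP1 derived from WA09 embryonic stem cells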)
How it was run: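 Human neuroprogenitors (hNP1, WA09 lineage) receive test chemical after 40 to 44 hours of attachment. A four-hour BrdU pulse begins twenty hours later, followed by fixation and high content imaging; signal is referenced to DMSO controls.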

[2] = BSK_BT_PBMCCytotoxicity: PBMC Cytotoxicity Assessment in the BioMAP Diversity Plus: BT Assay (AID 2284225); details: primary human B cells with PBMC;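 note: PBMC viability measured by Alamar Blue dye reduction fluorescence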
How it was run: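 Viability by Alamar Blue reduction (6 h, ex/em 546/580 nm) after 90 h culture of SEB/TSST-1-activated PBMC (20 ng/mL each) given compound 1 h before activation. DMSO served as baseline for curve fitting.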

[3] = read-out: Secreted IgG (sIgG), gene 3500; test: BSK_BT_sIgG: BioMAP Diversity Plus: BT Assay for Secreted IgG (sIgG) Biomarker Activity (AID 2284226); details: primary human B cells with PBMC
How it was run: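 Cells (B cells with peripheral blood mononuclear cells) are dosed, cultured 24 h, then supernatant IgG is measured by ELISA. DMSO serves as negative control; curves are fitted for signal increase.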

[4] = BSK_BT_Bcell_Proliferation: Viability Assessment in the BioMAP Diversity Plus: BT Assay for B cell Proliferation (AID 2284227); details: primary human B cells with PBMC
How it was run: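 SRB-based protein staining (0.1% SRB after 10% TCA fixation, 560 nm) quantifies proliferation in human B cells co-cultured with PBMC, 72 h post-dosing, with signal gain scored relative to DMSO negative control.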

[5] = read-out: Interleukin 6 (IL6), IL6 (gene 3569); test: BSK_BT_xIL6: BioMAP Diversity Plus: BT Assay for Interleukin 6 (IL6) Biomarker Activity (AID 2284228); details: primary human B cells with PBMC
How it was run: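 Readout: secreted IL-6 via Luminex xMAP multiplex, 24 h post-dosing. System: primary human B cells co-cultured with PBMC. Signal change scored relative to DMSO vehicle, positive fitting direction.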

[6] = read-out: Interleukin 17A (IL17A), IL17A (gene 3605); test: BSK_BT_xIL17A: BioMAP Diversity Plus: BT Assay for Interleukin 17A (IL17A) Biomarker Activity (AID 2284229); details: primary human B cells with PBMC
How it was run: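 Luminex xMAP readout of secreted IL-17A; human B cell + PBMC co-culture; 24 h post-dose; positive-direction fit vs DMSO negative control.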

[7] = read-out: Tumor necrosis factor (Homo sapiens) (UniProt P01375); test: BSK_BT_xTNFa: BioMAP Diversity Plus: BT Assay for Tumor necrosis factor alpha (TNF-alpha) Biomarker Activity (AID 2284230); details: primary human B cells with PBMC
How it was run: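 Compounds were added to a B cell plus PBMC co-culture, and after 24 h secreted TNF-alpha was quantified with Luminex xMAP technology, with responses fitted upward from the DMSO control.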

[8] = read-out: Vascular cell adhesion molecule 1 (VCAM1), VCAM1 (gene 7412); test: BSK_MyoF_VCAM1: BioMAP Diversity Plus: MyoF Assay for Vascular cell adhesion molecule 1 (VCAM1) Biomarker Activity (AID 2284231); details: primary human lung fibroblasts
How it was run: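 MyoF system, lung fibroblasts; 24 h post-dose; VCAM-1 by ELISA; gain-of-signal fit vs DMSO baseline.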

[9] = read-out: Collagen I, COL1A1 (gene 1277); test: BSK_MyoF_CollagenI: BioMAP Diversity Plus: MyoF Assay for Collagen I Biomarker Activity (AID 2284238); details: primary human lung fibroblasts
How it was run: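 ELISA readout of Collagen I after 24 h chemical treatment of primary human lung fibroblast cultures; gain of signal scored relative to DMSO vehicle baseline.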

[10] = read-out: Collagen III, COL3A1 (gene 1281); test: BSK_MyoF_CollagenIII: BioMAP Diversity Plus: MyoF Assay for Collagen III Biomarker Activity (AID 2284239); details: primary human lung fibroblasts
How it was run: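 Lung fibroblast culture; 24 h compound exposure; collagen III by ELISA; gain-of-signal fit vs DMSO baseline.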

[11] = CCTE_Mundy_HCI_hNP1_Casp3_7: CCTE's Caspase-Glo 3/7 Assay in human neuroprogenitor cells for Apoptosis, Mundy Lab (AID 2284240)
How it was run: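 Neuroepithelial-lineage stem cells from WA09 embryonic cells were treated with chemicals after 40–44 h of culture. Twenty-four hours later, caspase-3/7 activation was detected luminescently after a 30 min room-temperature reagent step, with DMSO as baseline.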

[12] = CCTE_Mundy_HCI_hNP1_CellTiter: CCTE's Cell Titer-Glo 2 Assay in human neuroprogenitor cells for Viability, Mundy Lab (AID 2284241; active = hit-call score of the fitted dose curve at least 0.9, where 1 is the maximum)
How it was run: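 Measures ATP content in human neural progenitors derived from WA09 embryonic cells. Read-out at 26.5 hours after dosing, with DMSO serving as the negative control and baseline.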

[13] = read-out: Interleukin 17F (IL17F), IL17F (gene 112744); test: BSK_BT_xIL17F: BioMAP Diversity Plus: BT Assay for Interleukin 17F (IL17F) Biomarker Activity (AID 2284243); details: primary human B cells with PBMC
How it was run: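 Secreted IL-17F, read on LumineX xMAP beads, was taken as the endpoint. Cultures combined human B cells and peripheral blood mononuclear cells, sampled 24 hours after dosing, with DMSO serving as negative control.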

Measured: AC50

Chain of Tumor necrosis factor (Homo sapiens) (P01375 whole entry, looked up): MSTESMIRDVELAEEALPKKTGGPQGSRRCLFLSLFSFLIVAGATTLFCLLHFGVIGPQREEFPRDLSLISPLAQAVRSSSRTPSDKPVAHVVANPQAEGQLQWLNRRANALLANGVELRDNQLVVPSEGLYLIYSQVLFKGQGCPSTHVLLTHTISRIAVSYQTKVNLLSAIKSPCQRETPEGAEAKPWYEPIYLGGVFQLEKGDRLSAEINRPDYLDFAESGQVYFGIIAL

FC(F)(F)C(F)(F)C(F)(F)C(F)(F)C(F)(F)C(F)(F)C(F)(F)C(F)(F)F
inactive: all assays above

CCc1ccc(C(c2ccc(CC)cc2)C(Cl)Cl)cc1
active: [2] 31.1 µM | [3] 14.7 µM | [4] 31.7 µM | [5] 27.8 µM | [6] 28.8 µM | [7] 28.5 µM | [8] 14.1 µM | [9] 9.01 µM | [10] 8.17 µM | [13] 29.7 µM

CC(C)(C)C(=O)CC(=O)C(F)(F)C(F)(F)C(F)(F)F
not listed: [6] | [9]
inactive: all other assays above

O=C(Cl)C(F)(F)C(F)(F)C(F)(F)C(F)(F)C(F)(F)C(F)(F)C(F)(F)C(F)(F)F
active: [8] 27.2 µM and 45.4 µM and 44.1 µM | [10] 22.5 µM and 23.5 µM and 24.7 µM
not listed: [1] | [9] | [11] | [12]
inactive: all other assays above

CCc1c(Br)c(Br)c(Br)c(Br)c1Br
active: [8] 20 µM
inactive: [2] | [3] | [4] | [5] | [7] | [10] | [13]

O=P(O)(O)OCCC(F)(F)C(F)(F)C(F)(F)C(F)(F)C(F)(F)C(F)(F)F
active: [5] 21.9 µM and 19.9 µM
not listed: [1] | [6] | [9]
inactive: all other assays above

CCCCCCC(C)OC(=O)CCCCC(=O)OC(C)CCCCCC (stereo not given)
not listed: [1] | [6] | [9] | [11] | [12]
inactive: all other assays above

O=S(=O)(O)C(F)(F)C(F)(F)C(F)(F)C(F)(F)C(F)(F)C(F)(F)C(F)(F)F
not listed: [1] | [6] | [11] | [12]
inactive: all other assays above

O=C(O)C(F)(F)C(F)(F)C(F)(F)C(F)(F)F
not listed: [1] | [6] | [9] | [11] | [12]
inactive: all other assays above

COC(=O)CCC(F)(F)C(F)(F)C(F)(F)C(F)(F)F
not listed: [1] | [6] | [9] | [11] | [12]
inactive: all other assays above

OCC(F)(F)C(F)(F)C(F)(F)C(F)(F)C(F)(F)C(F)F
not listed: [1] | [6] | [9] | [11] | [12]
inactive: all other assays above

C=CC(=O)OCC(F)(F)C(F)(F)C(F)(F)C(F)(F)COC(=O)C=C
active: [2] 11.3 µM and 11.2 µM | [3] 10.5 µM and 7.38 µM | [4] 13.7 µM and 12 µM | [5] 12.3 µM and 10.4 µM | [7] 9.76 µM and 9.35 µM | [8] 9.29 µM and 10.5 µM | [10] 12.1 µM and 14.6 µM | [13] 4.17 µM and 2.81 µM
inactive: [11] | [12]

Oc1ccc(Nc2ccccc2)cc1
inactive: [8]
active: [2] 16.7 µM | [3] 13.4 µM | [4] 22.5 µM | [5] 20 µM | [7] 30.1 µM | [10] 16.2 µM | [13] 27.7 µM

O=C(CC(=O)C(F)(F)C(F)(F)F)C(F)(F)F
active: [13] 20.8 µM
inactive: [2] | [3] | [4] | [5] | [7] | [8] | [9] | [10] | [11] | [12] | [13]

FC(F)(I)C(F)(F)C(F)(F)C(F)(F)I
active: [2] 49.7 µM and 47.7 µM and 47.2 µM | [3] 45.7 µM and 46.4 µM and 56.3 µM | [4] 52.2 µM and 54.9 µM and 48.7 µM | [5] 46.3 µM and 55.2 µM and 45.9 µM | [7] 48.3 µM and 46.1 µM and 46 µM | [8] 52.7 µM and 45.4 µM and 45.5 µM | [9] 51.6 µM and 46.4 µM and 54.1 µM | [10] 53.1 µM and 54.9 µM and 54.2 µM | [13] 30 µM and 47.7 µM and 43.1 µM

OCC(F)(F)C(F)(F)C(F)(F)F
not listed: [1] | [6]
inactive: all other assays above

OCCCC(F)(F)C(F)(F)C(F)(F)C(F)(F)C(F)(F)C(F)(F)C(F)(F)F
inactive: [11] | [12]
active: [2] 20.4 µM and 20.1 µM | [3] 18.3 µM and 48.6 µM | [4] 23.6 µM and 20.6 µM | [5] 21 µM and 25.9 µM | [7] 20.2 µM and 23 µM | [8] 51.2 µM and 50.4 µM | [10] 46.9 µM and 52.2 µM | [13] 17.8 µM and 18.5 µM

FC(F)(F)C(F)(F)C(F)(F)C(F)(F)C(F)(F)C(F)(F)CCS
not listed: [1] | [6] | [9] | [11] | [12]
inactive: all other assays above
